Rows were chosen to be rich in hits. Some 1.2% of all compounds tested hit in one or more screens of this group.
PfHsp40 yeast – rescue of yeast from PfHsp40 toxicity, primary screen, S. cerevisiae, ATP luminescence; S. cerevisiae expressing PfHsp40, growth rescue; growth rescue, % at 12.5 µM; 0.68% of 340,000 active; AID 504582, 2011; in the data active = growth rescue above about 28%, passing the limit was not always enough;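 also: yeast W303a lacking pdr1 and pdr3 grown in galactose medium; growth measured after three days at 30 °C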
BH1578 lux ind – inducers of Vibrio cholerae quorum light production without autoinducers, primary screen, BH1578 luxS cqsA deficient, single point. V. cholerae BH1578 lux reporter, luminescence, 6 h. activation, % at 18.7 µM. 0.16% of 350,000 active. AID 588436, 2011; in the data active = activation mostly above about 9.7%, no sharp cut-off
Mtb betalactam – beta-lactam sensitization of Mtb H37Rv, H37Rv; inhibition, % at 25 µM; M. tuberculosis H37Rv growth with meropenem, percent inhibition; AID 434955, 2010; 0.27% of 330,000 active; call rule not given here;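 also: growth measured after seven days incubation then overnight dye step; 0% = bacteria only wells and 100% = bacteria with antibiotic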
Sa ugtP lethal – growth inhibition of ugtP-null S. aureus, primary screen, RN4220 ugtP deletion, OD600; 16 h; growth inhibition, % (test concentration not listed); 0.54% of 330,000 active; AID 1259309, 2017; in the data active = growth inhibition above about 68%;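 also: plate controls were untreated wells for no effect and antibiotic for full effect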
RN4220 kill – growth inhibition of S. aureus RN4220, primary screen, OD600; inhibition, % (concentration not given with the values); AID 1259311, 2017; 0.33% of 330,000 active; 16 h; in the data active = inhibition above about 85%;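 also: plate controls were untreated cells for no effect and reference antibiotic for full effect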
* hit, by the source's call; i = inactive; . = no result shown.

SMILES	PfHsp40 yeast	BH1578 lux ind	Mtb betalactam	Sa ugtP lethal	RN4220 kill
CC(O)C1NC(=O)c2cc([N+](=O)[O-])cc(I)c2NCCC(C(N)=O)NC(=O)CNC1=O (stereo unspecified)	.	.	.	2	3
Cc1cc(N2CCOCC2)n2ncc(-c3ccc(Cl)cc3)c2n1	0	-1	3	58	1
CCN(CCNS(=O)(=O)c1ccc2[nH]c(=O)sc2c1)c1ccccc1	0	-1	0	99*	-14
O=C(NN=Cc1ccccc1)c1ccc(NC(=O)c2ccc(F)cc2)cc1	.	.	.	3	0
O=C(Nc1ccc(Cl)c(Cl)c1)N1CCCCCC1	0	i	3	-8	-5
CC(C)Cn1[nH]c2c3c(ccc2c1=O)C(=O)c1ccccc1C3=O	1	-17	92	85*	89*
CCNC(=S)N/N=C(\C)c1ccc2ccccc2c1OC(F)F	62*	3	67	.	.
Cc1ccc2cc(CN(Cc3cccs3)Cc3nnnn3CC3CCCO3)c(=O)[nH]c2c1C (stereo unspecified)	73*	-5	.	-9	3
Cc1ccc(N=Cc2cc(Cc3ccccc3Cl)cc([N+](=O)[O-])c2O)c(O)c1	83*	i	97	-7	7
CC(C)N(C(=O)CON=Cc1cccc([N+](=O)[O-])c1)C(C)C	.	.	.	11	7
O=C(Nc1nc(-c2ccccn2)cs1)c1ccco1	43*	-1	93	-5	8
Cn1ccc(C(=O)NN=Cc2ccccc2[N+](=O)[O-])n1	.	.	.	6	3
CSC(=S)NN=C(C)c1cccc(C)n1	64*	i	.	.	.
CCCOc1nc(SCCC)nc2c1cnn2-c1ccccc1	-1	-1	4	93*	-5
Cc1[nH]n2c(=O)cc(C(C)(C)C)nc2c1-c1ccccc1	0	-1	98	96*	65
CC1(c2ccccc2)CC(C)(C)N2C(=O)C(=O)c3cccc1c32 (stereo unspecified)	0	i	-9	.	.
Cc1nn(C)cc1C=NNC(=O)C1(O)c2ccccc2-c2ccccc21	.	.	.	2	3
COc1ccc(C=NNC(=S)Nc2ccccc2)cc1COc1ccc(F)cc1	.	.	.	1	5
O=C(NCCC1=CCCCC1)c1c(O)nc2sccn2c1=O	372*	1	46	6	6
COc1ccc(N(C(=O)c2ccncc2)S(=O)(=O)c2ccc(Cl)cc2)cc1	141*	0	6	-1	1
CCN1C(=O)C2C(c3ccc(C)cc3)N3C(=O)N(c4cccc(F)c4)C(=O)[C@@]3(CC)C2C1=O (stereo partly specified)	.	.	.	3	4
Cc1ccc(S(=O)(=O)N2CCOCC2)s1	0	i	1	5	5
CCOC(=O)CC1c2ccccc2S(=O)(=O)N1Cc1cccc(C(F)(F)F)c1 (stereo unspecified)	.	.	.	-16	-1
CC(C)=CCc1c2c(c3occ(-c4ccc(O)cc4)c(=O)c3c1O)C=CC(C)(C)O2	39*	-1	26	100*	99*
Cc1ccc(C(=O)NNC(=O)CSc2nnc3c(n2)[nH]c2ccc(C)cc23)cc1	0	i	2	-5	5
SMILES	PfHsp40 yeast	BH1578 lux ind	Mtb betalactam	Sa ugtP lethal	RN4220 kill
Cc1ccc(-c2cc(-c3ccc(C)cc3)[n+](-c3ccccc3)c(-c3ccc(C)cc3)c2)cc1	229*	-4	100	100*	101*
CC1CN(C(C)CO)C(=O)c2cccc(NS(=O)(=O)c3ccccc3)c2OC1CN(C)C(=O)Nc1ccc(C(F)(F)F)cc1 (stereo unspecified)	.	.	.	-37	1
COC(=O)C1=C(c2ccc(C(C)=O)cc2)CC2CCC1N2C (stereo unspecified)	.	.	.	8	3
[N-]=[N+]=NCC(c1ccccc1)N1CCN(Cc2ccccc2)CCC1=O (stereo unspecified)	.	.	.	0	2
O=c1oc2ccccc2cc1-c1nc2ccccc2o1	0	0	79	0	15
Cc1ccc(CC2SC(=Nc3ccccn3)NC2=O)cc1 (stereo unspecified)	.	.	.	-2	3
COc1cccc(C=NNC(=O)Cn2nc([N+](=O)[O-])cc2C)c1	.	.	.	6	4
NC(=O)C1CCN(c2ccc3c(c2)S(=O)(=O)c2ccccc2C3=O)CC1	-1	i	2	-1	8
CCN1CCOC(CC(=O)Nc2cccc([N+](=O)[O-])c2)C1=O (stereo unspecified)	.	i	2	6	4

Screening results deposited in PubChem BioAssay by several laboratories.
